The campaign covered roughly 310,000 compounds. About 14,000 (4.5%) showed an effect of 50% or more. The effect is printed as a negative number. The list comes from a sample in which strong results are over-represented; it also holds similar structures and randomly drawn compounds.
Biological target: human ether-à-go-go-related gene (hERG) potassium channel (human, UniProt Q12809)
Assay: primary screen, population patch clamp on CHO cells stably expressing hERG; higher = less effect of the substance
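Note: peak tail current of the secondary pulse compared with the same well before compound.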

Chain of human ether-à-go-go-related gene (hERG) potassium channel (Q12809 whole entry, looked up): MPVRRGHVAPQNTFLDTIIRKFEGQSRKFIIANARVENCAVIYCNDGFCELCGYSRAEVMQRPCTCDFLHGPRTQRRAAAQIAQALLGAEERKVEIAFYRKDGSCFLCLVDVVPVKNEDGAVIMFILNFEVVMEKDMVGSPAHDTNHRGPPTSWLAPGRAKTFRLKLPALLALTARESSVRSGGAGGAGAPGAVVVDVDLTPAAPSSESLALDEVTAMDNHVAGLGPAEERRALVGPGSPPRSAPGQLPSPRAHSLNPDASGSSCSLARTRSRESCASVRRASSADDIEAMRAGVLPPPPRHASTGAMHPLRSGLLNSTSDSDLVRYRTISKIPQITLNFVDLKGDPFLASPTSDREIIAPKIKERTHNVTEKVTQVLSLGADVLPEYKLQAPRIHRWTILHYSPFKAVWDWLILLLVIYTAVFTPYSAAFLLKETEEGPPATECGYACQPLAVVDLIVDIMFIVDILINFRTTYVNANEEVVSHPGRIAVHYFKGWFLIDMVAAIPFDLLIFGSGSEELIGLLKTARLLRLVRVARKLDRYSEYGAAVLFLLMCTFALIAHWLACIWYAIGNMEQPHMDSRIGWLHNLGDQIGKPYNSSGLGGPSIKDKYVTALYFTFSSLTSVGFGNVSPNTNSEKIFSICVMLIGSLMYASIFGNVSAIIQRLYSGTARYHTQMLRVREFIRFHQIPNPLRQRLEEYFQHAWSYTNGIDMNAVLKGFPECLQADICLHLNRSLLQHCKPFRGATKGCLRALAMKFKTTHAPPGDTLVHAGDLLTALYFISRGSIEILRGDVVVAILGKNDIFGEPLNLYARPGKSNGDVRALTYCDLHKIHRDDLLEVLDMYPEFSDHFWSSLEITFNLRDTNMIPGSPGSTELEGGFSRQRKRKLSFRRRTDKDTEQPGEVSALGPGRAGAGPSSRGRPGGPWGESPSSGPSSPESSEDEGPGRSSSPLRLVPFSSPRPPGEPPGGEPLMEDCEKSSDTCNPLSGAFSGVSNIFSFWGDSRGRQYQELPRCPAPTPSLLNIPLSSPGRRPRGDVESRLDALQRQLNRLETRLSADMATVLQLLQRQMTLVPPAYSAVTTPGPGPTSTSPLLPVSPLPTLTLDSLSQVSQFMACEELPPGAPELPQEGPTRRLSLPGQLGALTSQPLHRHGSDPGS

SMILES | hERG current change (%, negative = inhibition) at 10uM [%]
CCCc1cc(=O)[nH]c(SC(C)C(=O)Nc2ccc3c(c2)OCCO3)n1 (centres unmarked) | -7.38
CC(=O)c1ccc(OCC(O)COc2ccc(C(C)=O)cc2)cc1 | -11.3
CC(C)(C)OC(=O)NCCCCCNC(=O)c1[nH]cnc1C(=O)Nc1ccccc1 | -53.2
O=C(c1ccc2c(=O)n3c(nc2c1)CCCCC3)N1CCN(c2ccc(Cl)cc2)CC1 | -48
N#Cc1ccc(NC(=O)N2CCC(c3nc4c(nnn4Cc4cccc(Cl)c4)c(=O)[nH]3)CC2)cc1 | 3.5
O=C(C1CCCN(S(=O)(=O)c2cccc3cccnc23)C1)N1CCN(c2ccc(F)cc2)CC1 (centres unmarked) | -67.5
O=C(COC(=O)c1cc(-c2ccccc2Cl)nc2ccccc12)Nc1ncc(C(F)(F)F)cc1Cl | -10.9
Cc1nc(NCc2ccco2)c2c3c(sc2n1)CCC3 | -24.3
CSc1sc(-c2nnc(SCC(=O)Nc3ccc(Cl)cc3)n2C)c2c1C=CCC2 | 10.5
COc1ccc(C(=O)NCC(C)NC(=O)c2ccc(OC)c(Br)c2)cc1Br (centres unmarked) | 4.83
COc1ccc2c(c1)c(=O)c(C(=O)c1ccc(C)cc1)cn2CC(=O)Nc1ccc(F)cc1 | -10.1
Cc1ccc(S(=O)(=O)N2CCN(CC(=O)N/N=C\c3ccncc3)CC2)cc1 | -66.8
CCCc1cc(-n2cnc3ccccc32)n2c(nc3ccccc32)c1C#N | -50.1
Cc1cc(C)c2c(CN3CCCCC3)cc(=O)oc2c1 | 10.7
Cc1cc(NC(=O)CSc2ccc3nnc(-c4cccc(F)c4)n3n2)no1 | -14.3
O=C(CN1C(=O)/C(=C/c2ccc(C(F)(F)F)cc2)Sc2ccccc21)NCCCN1CCOCC1 | -65.6
CCC1CCCCN1CCCNC(=O)CSc1nc2nc(C)c(Cc3ccc(C)cc3)c(C)n2n1 (centres unmarked) | -47.8
CCc1ccc(OCC(=O)NCCN(C)C)c(Br)c1 | -58.4
Cc1cccc(C(=O)Oc2ccccc2C(=O)N2CCOCC2)c1 | -8.06
CCn1cc(CN2CCC(n3nccc3NC(=O)c3ccccc3OC)CC2)cn1 | -71.4
CCOc1ccc(N2C(=O)C3CCCN3C2=O)cc1 (centres unmarked) | 10.1
CCOc1ccc(CN2CCC(n3nccc3NC(=O)C3CC3)CC2)cc1CO | -57.1
Cc1ccc(C(=O)NCCNC(=O)COc2ccccc2Cl)cn1 | 6.95
CCN(CC)CCOc1nnc(-c2ccc(OC)cc2)c2ccccc12 | -65
Cc1ncc([N+](=O)[O-])n1CCOC(=O)NC(Nc1ccc(F)cc1)C(Cl)(Cl)Cl (centres unmarked) | -54.6

SMILES | hERG current change (%, negative = inhibition) at 10uM [%]
CSCCC(NC(=O)c1ccccc1Cl)C(=O)NC1CCN(Cc2ccccc2)CC1 (centres unmarked) | -50.1
CCCCn1c(SC(C)C(=O)NCC2CCCO2)nc2cc(C(=O)OC)ccc2c1=O (centres unmarked) | -44.9
Cl.Cn1c2c(c3ccccc31)CCN1CCC[C@]21c1ccccc1 | -60.7
O=C(COC(=O)C1CCN(S(=O)(=O)c2cccs2)CC1)c1ccccc1 | 20.6
Cc1cccc(NC(=O)CN2CCN(CC(=O)NCc3ccc(Cl)cc3Cl)CC2)c1C | -18.2
Cc1ccc(C(=O)O)cc1S(=O)(=O)N1CCC(C(=O)O)CC1 | -4.77
COC(=O)c1ccc(C(=O)OC)c(NC(=O)C(C)(C)C)c1 | 20.7
O=C(Nc1ccnn1C1CCN(CCCC2CCCC2)CC1)c1ccccc1Cl | -86.4
COc1ccc(C(C)=O)cc1COC(=O)c1cc(C)nc2ccccc12 | 13.6
CCOC(=O)CCNC(=O)N1CCCC(CCC(=O)N(C)CCc2ccccn2)C1 (centres unmarked) | -52.3
CC(C)c1ccc(CN(C)C(=O)c2ccc(S(=O)(=O)NCc3ccco3)cc2)cc1 | -33.7
CCn1c(CNC(=O)c2ccccc2Br)nnc1SCC(=O)NC1=NCCS1 | 27.9
Brc1ccc(OCCOCCN2CCOCC2)cc1 | -9
COc1cccc(-n2c(CN3CCN(c4ccccc4)CC3)nc3ccc([N+](=O)[O-])cc3c2=O)c1 | -8.34
CCCCn1c(N)c(N(CCOC)C(=O)c2ccco2)c(=O)[nH]c1=O | 0.12
O=C(c1cc2cc([N+](=O)[O-])ccc2oc1=O)N1CCOCC1 | -0.062
CC(=O)c1sc(NC(=O)CCOc2ccccc2)nc1C | 5.9
Cc1cc(C)cc(CC2CC(=O)N(c3ccc([N+](=O)[O-])cc3)C2=O)c1 (centres unmarked) | 9.78
CCOC(=O)CC(=O)CSc1ccc2nnc(-c3ccc(F)cc3)n2n1 | -23.4
Cn1c(=O)c2c(nc(OCc3cccnc3)n2Cc2c(F)cccc2Cl)n(C)c1=O | 1.03
CN(C)c1ccc(/C=C(\NC(=O)c2ccccc2)C(=O)NCCCn2ccnc2)cc1 | -9.78
CN(C(=O)c1ccc2c(c1)SC1=NS(=O)(=O)CCN12)C(c1ccccc1)c1ccccc1 | -61
Cc1cccnc1NC(=O)CN1C(=O)NC(C)(c2ccc3ccccc3c2)C1=O (centres unmarked) | -14
CC(C)(C)SCCNC(=O)CSCc1ccc([N+](=O)[O-])cc1 | -63.1
CC1CCCCC1NC(=O)CSc1ccc([N+](=O)[O-])cc1 (centres unmarked) | -52.6

SMILES | hERG current change (%, negative = inhibition) at 10uM [%]
CC(=O)c1ccc(NC(=O)CNCC(c2ccccc2)N(C)C)cc1.O=C(O)C(=O)O (centres unmarked) | 2.26
CC12CCC(=O)N1C(C(=O)Nc1nc(-c3ccccc3Cl)cs1)CS2 (centres unmarked) | -6.16
O=C(Nc1ccc(Cl)c(Cl)c1)c1cccnc1 | -2.86
CC(=O)N1CCCN(Cc2cn(-c3cccc(C)c3)nc2-c2cccc(F)c2)CC1 | -16.9
CCCN1CCc2c(sc(NC(=O)C3CCN(S(=O)(=O)c4cccs4)CC3)c2C(N)=O)C1.Cl | -61.3
Cc1cc(OC(=O)c2ccccc2Cl)ccc1N1C(=O)CCC1=O | -1.98
Fc1ccc(-[n+]2nc(Nc3ccccc3)sc2-c2c3ccccc3cc3ccccc23)cc1.[Cl-] | 18.2
Cc1ccc(-c2csc(NC(=O)c3ccc4c(=O)n5c(nc4c3)CCCCC5)n2)cc1 | -6.65
COc1ccc(C(=O)OCn2nnc3ccccc3c2=O)cc1 | -10.4
CCOC(=O)C1=C(O)CSC1=Nc1ccc(C)cc1 | -4.86
O=[N+]([O-])c1ccc(N2CCN(c3ccc(F)cc3)CC2)cc1 | -17.9
C/C(N)=C(/C#N)C(=O)COC(=O)[C@@H](NC(=O)c1ccccc1Cl)C(C)C | 4.16
COc1ccc(CC(=O)N2CCc3cc(OC)c(OC)cc3C2)cc1 | -6.59
COc1ccc(C(=O)COC(=O)CNC(=O)c2cccc(OC(F)F)c2)cc1 | -64.6
CCOC(=O)C1CCN(C2CC(=O)N(c3cccc(Cl)c3)C2=O)CC1 (centres unmarked) | -12
CCOC(=O)c1cnc2c(cnn2C)c1NCCCn1ccnc1 | -35.9
CCN(CC(=O)NCc1cccs1)C(=O)/C=C/c1ccc(Cl)c(Cl)c1 | -41.1
COc1cccc(C(=O)Nc2ccc3nc4n(c(=O)c3c2)CCCC4)c1 | -62.9
Cc1ccnc(NC(=O)c2cccc(S(=O)(=O)NCc3ccccc3)c2)c1 | -34.6
CCC/C(=N\NC(=O)Cc1csc(N2CCOCC2)n1)c1ccccc1 | -13.5
COc1ccc(CCNC(=O)c2cccc3c2C(=O)N(C2CCCCC2)C3)cc1OC | -24.1
CCOC(=O)Nc1ccc2c(c1)N(C(=O)C(C)N1CCCC1)c1ccccc1CC2.Cl (centres unmarked) | -60.2
O=C(OCc1ccc([N+](=O)[O-])cc1)C1CCN(S(=O)(=O)c2ccccc2)CC1 | -37.3
CC(=O)Nc1cccc(-c2nnc3c4ccccc4c(C)nn23)c1 | -0.564
CCOC(=O)N1CCC(N(CCN(C)C)C(=S)Nc2cccc(Cl)c2C)CC1 | 12.5

SMILES | hERG current change (%, negative = inhibition) at 10uM [%]
COC(=O)CCCn1nc(NC(=O)COc2ccc(F)cc2)cc1C | -5.47
O=C(Nc1ccc(Cl)cc1)OCc1cc(-c2ccccc2Cl)on1 | 7.51
Cc1cc2c(NC(=O)Nc3ccc(C(F)(F)F)cc3)cccc2nn1 | -2.37
Cl.OC(COc1ccc(Cl)cc1)CN1CCN(c2ccccc2)CC1 (centres unmarked) | -29.7
Cc1ccc(S(=O)(=O)c2nc(C)c3c(n2)CCC3)cc1 | 3.61
CC(OCC(O)CN1CCCCC1CCO)c1ccc(Cl)cc1 (centres unmarked) | 4.2
O=S1(=O)C=CC(Nc2cccc(Cl)c2)C1 (centres unmarked) | 16.7
Cc1cccc(-n2cc(CN3CCN(C(=O)c4ncn[nH]4)CC3)c(-c3cccc(F)c3)n2)c1 | -16.5
COc1cc(CC(=O)OCC(=O)N2CC(C)CC(C)C2)cc(OC)c1OC (centres unmarked) | 30.9
CC(=O)Nc1c(C(=O)O)oc2ccc(Cl)cc12 | 2.23
CCOC(=O)C1(Cc2ccccc2C(F)(F)F)CCN(CC(O)CO)CC1 (centres unmarked) | -3.71
CCn1nc(C)c(CNC(=O)Nc2ccccc2C(=O)OC)c1C | 13.5
COc1ccc(NS(=O)(=O)c2cc3c(cc2C)NC(=O)CO3)c(OC)c1 | -15.3
CN(C)C=NC(=O)c1ccc(N2CCN(c3ncc(C(F)(F)F)cc3Cl)CC2)cc1 | 7.74
Cc1onc(-c2ccccc2Cl)c1C(=O)OCc1nnc(-c2ccccc2)o1 | -16.7
O=C(c1ccco1)N1CCN(Cc2c(F)cccc2Cl)CC1 | -9.87
CCC1CCCCN1CCCNC(=O)C1CCN(c2nnc(-n3cccc3)s2)CC1 (centres unmarked) | -18.7
CC1(C)CC(=O)C(C=NCCN2CCN(C3CC(=O)N(c4ccc(F)cc4)C3=O)CC2)=C(O)C1 (centres unmarked) | 6.86
COC(=O)C1=C[C@@H](C(=O)OC)[C@@H]2C3=C(C(=O)[C@]2(C)NC(=O)c2ccccc2)[C@H](C)n2c(=O)n(-c4ccccc4)c(=O)n2[C@@H]3C1 | 7.6
CCOC(=O)CCNC(=O)Nc1cc2nc(C)n(Cc3cccc(Cl)c3)c2nc1C | 4.33
O=c1c2ccccc2nc2c3ccccc3c(NCCO)nn12 | -7.34
O=C(CN1C(=O)C2CC=CCC2C1=O)NCC1COc2ccccc2O1 (centres unmarked) | 1.42
Cc1noc(NS(=O)(=O)c2ccc(N/C=C/C(=O)c3ccncc3)cc2)c1C | -13
